Measured values taken from PMC4336329 (PLoS ONE, 2015).
Among all 310,000 compounds or so, about 14,000 (4.5%) showed an effect of 50% or more. Effects have a minus sign here. Shown is part of a subset that was picked to be rich in strong results.

Each compound was assayed against human ether-à-go-go-related gene (hERG) potassium channel (human, UniProt Q12809) (assay: primary screen, population patch clamp on CHO cells stably expressing hERG; higher = less effect of the substance).
Procedure: Briefly, Chinese hamster ovary (CHO) cells stably expressing the hERG channel were dislodged from tissue culture flasks and dispensed into PPC plates. […] During the recording, background leak currents were estimated by a 100 ms step to -80 mV from an initial holding potential of -70 mV and subtracted from the subsequent current measurement. The campaign was conducted in two phases using slight differences in recording protocol. In the first phase, the initial voltage pulse used a 100 ms step to -30 mV from a holding potential of -70 mV, a 2 s conditioning step to +25 mV, and a 2 s test step to -30 mV. During the second phase of the screen, the potential during the conditioning step was raised to +45 mV. In both phases of the campaign, a secondary voltage pulse was applied using the same parameters as the second phase initial pulse. The initial and secondary pulses were applied in the absence of compound, and upon application of 1 μM and 10 μM test concentrations. […]
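Also: peak tail current of the secondary pulse compared with the same well before compound.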

Chain of human ether-à-go-go-related gene (hERG) potassium channel (Q12809 whole entry, looked up): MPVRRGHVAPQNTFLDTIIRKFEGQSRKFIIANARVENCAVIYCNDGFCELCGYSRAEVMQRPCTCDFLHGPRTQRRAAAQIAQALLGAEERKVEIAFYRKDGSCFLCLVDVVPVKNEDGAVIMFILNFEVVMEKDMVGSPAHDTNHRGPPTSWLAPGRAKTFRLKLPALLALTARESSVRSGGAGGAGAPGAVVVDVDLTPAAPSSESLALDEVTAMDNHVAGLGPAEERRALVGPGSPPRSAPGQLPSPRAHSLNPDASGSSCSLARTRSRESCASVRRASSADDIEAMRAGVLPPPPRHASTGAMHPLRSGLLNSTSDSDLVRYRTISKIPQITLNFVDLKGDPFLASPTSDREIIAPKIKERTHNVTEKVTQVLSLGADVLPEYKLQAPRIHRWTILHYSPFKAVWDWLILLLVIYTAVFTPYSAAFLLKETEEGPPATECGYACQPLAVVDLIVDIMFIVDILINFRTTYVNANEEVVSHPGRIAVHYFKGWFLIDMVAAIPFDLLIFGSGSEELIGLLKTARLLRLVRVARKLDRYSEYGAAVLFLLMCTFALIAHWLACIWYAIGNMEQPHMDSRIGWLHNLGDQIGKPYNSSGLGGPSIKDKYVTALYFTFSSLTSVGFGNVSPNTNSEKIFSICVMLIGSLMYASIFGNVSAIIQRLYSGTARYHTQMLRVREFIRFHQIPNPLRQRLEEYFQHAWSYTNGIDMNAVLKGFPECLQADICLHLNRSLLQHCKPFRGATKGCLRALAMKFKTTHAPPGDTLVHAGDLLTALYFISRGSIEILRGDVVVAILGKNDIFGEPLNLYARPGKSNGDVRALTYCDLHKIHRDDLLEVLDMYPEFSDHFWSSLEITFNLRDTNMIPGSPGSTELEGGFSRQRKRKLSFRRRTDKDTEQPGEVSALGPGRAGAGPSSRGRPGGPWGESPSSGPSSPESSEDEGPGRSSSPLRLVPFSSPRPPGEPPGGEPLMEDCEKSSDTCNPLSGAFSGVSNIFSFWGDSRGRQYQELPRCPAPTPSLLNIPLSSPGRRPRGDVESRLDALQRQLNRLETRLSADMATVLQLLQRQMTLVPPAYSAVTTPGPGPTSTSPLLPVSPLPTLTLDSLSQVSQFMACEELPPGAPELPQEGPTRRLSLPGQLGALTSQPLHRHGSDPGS

Row | SMILES | hERG current change (%, negative = inhibition) at 10uM
1 | Cc1ccc(N=Cc2ccc(O)cc2O)cc1F | 20.6%
2 | O=C(NC1CCCN(Cc2ccc(Cl)cc2)C1)C1CCC1 (stereo not shown) | -13.6%
3 | CCCCCCCNC(=O)CN1N=C(c2ccc(C)cc2)CCC1=O | -67.8%
4 | O=C(NCC1CCCN(C(=O)c2cscn2)C1)c1ccc(-c2ccccc2)cc1 (stereo not shown) | -15.1%
5 | Cn1c(O)c(N=NC(=O)c2ccccc2O)c2ccccc21 | 13.6%
6 | CCOC(=O)N1CCN(C(=O)/C=C/c2ccc(OC)cc2)CC1 | -17.8%
7 | Fc1ccc(CNCCc2ccc3c(c2)OCO3)cc1 | -3.52%
8 | O=C(Nc1ccccc1)c1ccc(-c2ccc([N+](=O)[O-])cc2)o1 | 4.73%
9 | CC(C)CC(=O)Nc1ccccc1N1CCN(C(=O)c2ccccc2)CC1 | -17.7%
10 | COc1ccc(/C=N/NC(=O)CNc2ccc(Br)cc2)c(C(=O)O)c1OC | 13.9%
11 | CC(=O)Nc1cc2c(cc1Br)OCCO2 | 21.5%
12 | CCCc1oc(C(=O)O)cc1CN.Cl | 5.96%
13 | COc1ccc(/C=N/N=C2/NC(=O)C(CC(=O)O)S2)cc1OCc1ccc(Cl)cc1 (stereo not shown) | -1.97%
14 | O=C(OCN1C(=O)c2ccccc2C1=O)c1cccc(S(=O)(=O)N2CCOCC2)c1 | -3.06%
15 | COc1ccc(CCn2c(=O)[nH]c3cc(C(=O)NCCN4CCOCC4)ccc3c2=O)cc1OC | 0.353%
16 | Cc1ccc(C(C(=O)NCc2ccc(F)cc2)N(C(=O)c2csnn2)C2CC2)o1 (stereo not shown) | -56.7%
17 | COc1ccc(Br)cc1C1Nc2cccc3cccc(c23)N1 | 20.2%
18 | CC(C)CNC(=O)C1CCN(c2ccc(S(=O)(=O)N3CCOCC3)cc2[N+](=O)[O-])CC1 | -38.8%
19 | Cc1ccc(C)c(C(=O)COC(=O)c2cc(Cl)nc3ccccc23)c1 | 26.4%
20 | O=C(NCCN1CCOCC1)c1cc2ccccc2oc1=O | -1.87%
21 | O=C(NCc1ccco1)/C(=C\C=C\c1ccccc1)NC(=O)c1ccco1 | -38.3%
22 | CC(C(=O)NC1CCCC1)N1CCN(S(=O)(=O)c2ccc(C(C)(C)C)cc2)CC1 (stereo not shown) | -19.8%

Row | SMILES | hERG current change (%, negative = inhibition) at 10uM
23 | COc1ccccc1-c1nc(SCC(=O)O)n[nH]1 | -1.65%
24 | CC(C)CC(=O)O/N=C1\C(=O)N(Cc2ccc(Cl)cc2)c2ccc([N+](=O)[O-])cc21 | -36.1%
25 | COc1ccc(-c2cn(CCC(=O)NCc3ccc(C)cc3)c(-c3ccncc3)n2)cc1 | -21.3%
26 | O=C(CN1C(=O)CSc2ccc(S(=O)(=O)N3CCOCC3)cc21)NCCCN1CCCCC1 | 18%
27 | O=C(CCS(=O)(=O)c1ccc(Br)cc1)NCc1cccs1 | -11.5%
28 | CSc1nnc(C)c(=O)n1COC(=O)COc1ccc2ccccc2c1 | -7.33%
29 | O=C(CSc1ccc2nnc(-c3ccccn3)n2n1)Nc1ccc(F)cc1F | -30.4%
30 | O=C1C2CCCCC2C(=O)N1c1ccc(NC2CCN(Cc3ccccc3)CC2)c([N+](=O)[O-])c1 (stereo not shown) | -42.1%
31 | CN1C(=O)N(C)C(=O)C(CCc2ccccn2)(CCc2ccccn2)C1=O | 3.54%
32 | Cn1c(SCC(N)=O)nnc1C1CCN(S(=O)(=O)c2ccccc2C(F)(F)F)CC1 | 13.3%
33 | O=C(O)C(=O)O.c1ccc(CNC23CC4CC(CC(C4)C2)C3)nc1 | 15.3%
34 | O=C(CN1CCOCC1)N/N=C/c1ccco1 | 17.1%
35 | O=C(c1ccco1)N1CCN(Cc2nnc(-c3ccccc3)o2)CC1 | -55.5%
36 | CC(=O)N1CCc2cc(S(=O)(=O)NC(CC(C)C)C(=O)N3CCCC3)ccc21 (stereo not shown) | -20.2%
37 | CCOC(=O)C1CCN(C(=O)C(C)c2ccc([N+](=O)[O-])cc2)CC1 (stereo not shown) | -21.4%
38 | CN(Cc1ccc(F)cc1)Cc1nc(-c2cnccn2)no1 | 13.7%
39 | COC(=O)COc1cccc2c(=O)n(CC(=O)NCc3ccc(F)cc3)ccc12 | 1.82%
40 | CCNc1nc(NCC)nc(OCCOC(=O)Nc2ccccc2)n1 | -0.811%
41 | CCOc1ccc(N(C)S(=O)(=O)c2cc(-c3cc(C)no3)ccc2C(C)C)cc1 | 4.4%
42 | COc1ccc(/C=C(\NC(=O)c2ccc(C)cc2)C(=O)NCCCn2ccnc2)cc1 | -86.4%
43 | O=C(COc1ccc(Cl)cc1)N1CCN(S(=O)(=O)c2ccc(Cl)cc2)CC1 | -11.9%
44 | O=C(NCc1ccc2c(c1)OCO2)c1ccc2c(c1)C(=O)N(CC1CCCO1)C2=O (stereo not shown) | 2.28%

Row | SMILES | hERG current change (%, negative = inhibition) at 10uM
45 | Cc1ccccc1CN1C(=O)[C@@H]2Cc3c([nH]c4ccccc34)C(C)(C)N2C1=O | 19%
46 | Cc1sc2ncnc(N3CCC(C(=O)Nc4ccc(Cl)c(Cl)c4)CC3)c2c1C | -7.26%
47 | CCCCn1nnnc1SCC(=O)N(CC)CC | 10.4%
48 | CC(C)n1c(N2CCN(C(=O)Nc3ccccc3)CC2)nc2ccccc21 | -14.6%
49 | O=C(CSc1ccccn1)Nc1ccc2c(c1)oc1ccccc12 | 12.8%
50 | CC(C)NC(=O)C(=O)NCCCN1CCOCC1 | 25.1%
51 | O=C(CCC(=O)Nc1ccc(F)cc1)N/N=C/c1cccnc1 | 17.8%
52 | COc1cccc(CNC23CC4CC(CC(C4)C2)C3)c1OCc1ccccc1.Cl | -50%
53 | FC(F)Sc1ccc(-n2cc(-c3ccc(Cl)cc3)[n+]3c2CCC3)cc1.[Br-] | -74.3%
54 | Cc1nnc(SCC(=O)Nc2ccc(-c3nc4ccccc4s3)cc2)s1 | 23.4%
55 | COc1ccc(C(=O)C2CCCN(Cc3ccccn3)C2)c(OC)c1 (stereo not shown) | -55.7%
56 | CCN(CC)c1ccc(NC(=O)CSc2ccsc2[N+](=O)[O-])c(C)c1 | 5.74%
57 | COc1cccc(C2CC(c3cccc(OC)c3)n3nc(N)nc3N2)c1 (stereo not shown) | -4.11%
58 | CN(C)CCNC(=O)/C(=C/c1ccc(-c2ccc(Cl)cc2Cl)o1)NC(=O)c1ccccc1 | -55.1%
59 | Cc1ccc(NC(=O)NCC2CCN(Cc3cc(C)ccc3Cl)CC2)c(C)c1 | -58.3%
60 | C/C=C/C=C/C(=O)N1CC2(CC(c3cccc(NC(=O)/C=C/C)c3)=NO2)C[C@@H]1C(N)=O (stereo partly shown) | 2.75%
61 | Cc1ccc(N(C(=O)Cn2nnc3ccccc32)C(C(=O)NCc2ccccc2)c2ccccn2)cc1 (stereo not shown) | -45.5%
62 | O=c1[nH]c(=S)[nH]c2scc(-c3ccc(Br)cc3)c12 | 16.3%
63 | O=C(Nc1ccc2c(c1)CCC2)c1cccc(S(=O)(=O)N2CCN(c3ccc(F)cc3)CC2)c1 | -3.29%
64 | O=C(O)C(=O)O.c1csc(-c2nnc(N3CCCCCC3)c3ccccc23)c1 | -20.9%
65 | CCC(CO)Nc1nc(CN2CCCCC2)nc2scc(-c3ccccc3)c12 (stereo not shown) | -68.2%
66 | O=C(NCC1CCCO1)c1ccc(-c2cccc(C(F)(F)F)c2)o1 (stereo not shown) | -16.2%

Row | SMILES | hERG current change (%, negative = inhibition) at 10uM
67 | COC(=O)C[C@H]1c2cc(F)ccc2S(=O)(=O)N1c1ccccc1 | 8.82%
68 | CC(=O)N1CCN(CC(=O)Nc2ccc(C#N)c(Cl)c2)CC1 | -71.7%
69 | O=C(Cn1nnc(-c2ccccc2)n1)c1ccccc1 | 7.22%
70 | COc1ccc(C2CC(c3ccc(F)cc3)Nc3nc(N)nn32)cc1 (stereo not shown) | -27%
71 | COc1cc(CNn2nnnc2N)ccc1OCc1c(Cl)cccc1Cl | -1.22%
72 | CCCNC(=S)N1CCC(C(=O)c2ccc(F)cc2)CC1 | -8.84%
73 | O=[N+]([O-])c1ccc(Oc2ccc(-c3cnc4ccccc4n3)cc2[N+](=O)[O-])cc1 | 6.13%
74 | Cc1ccc(N(C(=O)CNC(=O)c2ccco2)C(C(=O)NC2CCCCC2)c2cccnc2)c(C)c1 (stereo not shown) | -71.9%
75 | Cc1cccc(NC(=O)CN(C)S(=O)(=O)c2ccc(-c3ccc(=O)[nH]n3)s2)c1C | -19.9%
76 | C=CCNCCCCOc1ccc(OCc2ccccc2)cc1.O=C(O)C(=O)O | -42.1%
77 | CC(C)OC(=O)Nc1ccc2c(c1)N(C(=O)CCN(C)C)c1ccccc1CC2.Cl | -20.8%
78 | CN(C1CCCC1)C1CCN(C(=O)CNC(=O)/C=C/c2ccc(F)cc2)CC1 | -62.6%
79 | CCc1ccccc1NC(=S)N(CCc1ccncc1)C(C)C | -29.6%
80 | O=C(Nc1ccccc1N1CCN(C(=O)c2ccc(Cl)cc2)CC1)c1cc(Br)ccc1Cl | -67.7%
81 | O=C(CN1CCN(S(=O)(=O)c2ccc(Cl)cc2)CC1)c1ccc(O)c(O)c1 | -59.5%
82 | Cc1ccc(/C=N/NC(=O)Cn2cnc3ccccc32)o1 | 3.48%
83 | CCOc1ccc(-n2c(-c3ccccc3)nnc2-c2ccccc2)cc1 | -6.7%
84 | CCOc1cccc(-c2nn3c(-c4ccccn4)nnc3s2)c1 | 6.33%
85 | CN1C(C(=O)NCCc2cccs2)CC2Cn3c(nc4cc(Cl)c(Cl)cc43)C21 (stereo not shown) | -63.6%
